Assay results as given in PMC4336329 (PLoS ONE, 2015).
About 2,200 (0.71%) of roughly 310,000 compounds showed an effect of 50% or more. Effects have a minus sign here. Shown is part of a subset that was picked to be rich in strong results.

Target: human ether-à-go-go-related gene (hERG) potassium channel (human, UniProt Q12809)
Assay: primary screen, population patch clamp on CHO cells stably expressing hERG; higher = less effect of the substance
Procedure: Briefly, Chinese hamster ovary (CHO) cells stably expressing the hERG channel were dislodged from tissue culture flasks and dispensed into PPC plates. […] During the recording, background leak currents were estimated by a 100 ms step to -80 mV from an initial holding potential of -70 mV and subtracted from the subsequent current measurement. The campaign was conducted in two phases using slight differences in recording protocol. In the first phase, the initial voltage pulse used a 100 ms step to -30 mV from a holding potential of -70 mV, a 2 s conditioning step to +25 mV, and a 2 s test step to -30 mV. During the second phase of the screen, the potential during the conditioning step was raised to +45 mV. In both phases of the campaign, a secondary voltage pulse was applied using the same parameters as the second phase initial pulse. The initial and secondary pulses were applied in the absence of compound, and upon application of 1 μM and 10 μM test concentrations. Small molecule effects on hERG current density were quantified by […].

human ether-à-go-go-related gene (hERG) potassium channel, sequence (Q12809 whole entry, looked up): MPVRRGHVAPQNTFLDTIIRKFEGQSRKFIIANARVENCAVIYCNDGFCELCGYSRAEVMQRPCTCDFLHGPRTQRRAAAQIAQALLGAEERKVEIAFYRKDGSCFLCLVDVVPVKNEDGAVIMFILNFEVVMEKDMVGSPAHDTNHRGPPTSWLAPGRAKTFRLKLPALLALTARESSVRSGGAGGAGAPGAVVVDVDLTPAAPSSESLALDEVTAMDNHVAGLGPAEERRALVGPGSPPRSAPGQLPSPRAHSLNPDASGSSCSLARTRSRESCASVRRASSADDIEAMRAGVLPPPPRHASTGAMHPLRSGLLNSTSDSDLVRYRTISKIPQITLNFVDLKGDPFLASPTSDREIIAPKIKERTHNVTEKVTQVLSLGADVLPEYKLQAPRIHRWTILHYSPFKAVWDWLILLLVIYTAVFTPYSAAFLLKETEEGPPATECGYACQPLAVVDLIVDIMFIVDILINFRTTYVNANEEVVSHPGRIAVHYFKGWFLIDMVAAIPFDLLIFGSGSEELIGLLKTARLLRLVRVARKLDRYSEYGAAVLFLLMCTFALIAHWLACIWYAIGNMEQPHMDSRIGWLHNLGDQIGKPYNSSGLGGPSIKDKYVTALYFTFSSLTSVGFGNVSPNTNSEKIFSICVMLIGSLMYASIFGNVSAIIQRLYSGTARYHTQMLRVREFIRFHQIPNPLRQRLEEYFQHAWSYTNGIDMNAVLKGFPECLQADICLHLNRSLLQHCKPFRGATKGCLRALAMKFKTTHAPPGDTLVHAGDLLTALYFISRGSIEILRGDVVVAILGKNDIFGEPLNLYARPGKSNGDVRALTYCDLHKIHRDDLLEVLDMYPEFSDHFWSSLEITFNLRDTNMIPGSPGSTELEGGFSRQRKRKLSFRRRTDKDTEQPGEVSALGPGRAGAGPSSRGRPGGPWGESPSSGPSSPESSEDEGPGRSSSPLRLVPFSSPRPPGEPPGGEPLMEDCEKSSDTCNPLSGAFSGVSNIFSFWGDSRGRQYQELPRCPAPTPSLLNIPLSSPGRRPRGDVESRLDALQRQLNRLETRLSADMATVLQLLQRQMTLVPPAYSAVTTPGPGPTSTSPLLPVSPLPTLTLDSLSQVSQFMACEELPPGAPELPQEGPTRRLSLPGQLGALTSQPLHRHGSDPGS

Row | Compound | hERG current change (%, negative = inhibition) at 1uM
1 | CCOC(=O)C1(Cc2cccc(OC)c2)CCN(Cc2cccn2-c2ccccn2)CC1 | -79.4%
2 | COc1ccc(Cl)cc1C(=O)NC(=S)Nc1ccccc1N1CCOCC1 | 9.75%
3 | CC(=O)N1CCN(C2=NC(=O)C(=C3CCCCC3)S2)CC1 | -2.21%
4 | Cc1c(C#N)c2ccccc2n1CC(=O)NC(C)c1ccccc1 (centres unmarked) | 4.94%
5 | CC(C)Cc1ccc(CN2CCC(n3nccc3NC(=O)C3CCCC3)CC2)cc1 | -16.9%
6 | COc1ccccc1C1CCN(Cc2ccc(Cl)c(Cl)c2)CC1 | 10.4%
7 | Cc1ccc(CN2CCN(Cc3cccn3-c3nccs3)CC2CCO)cc1 (centres unmarked) | -79.7%
8 | COCCn1c(SCC(=O)N(C)C2CCS(=O)(=O)C2)nc2ccccc2c1=O (centres unmarked) | 4.99%
9 | F[B-](F)(F)F.OCCC[NH+]=c1cc(-c2ccccc2)oc2ccc(Cl)cc12 | -78%
10 | Cc1cc(Cl)ccc1N(CC(=O)NCc1ccc2c(c1)OCO2)S(C)(=O)=O | 3.99%
11 | Cc1cc(=O)c(C(=O)O)nn1-c1ccccc1 | 8.46%
12 | Cn1c(C(=O)N2CCN(c3ccc(Cl)cc3)CC2)cc2c(=O)[nH]c3ccccc3c21 | -56%
13 | COc1cccc(C(=O)N2CCN(C3CCC(c4ccccc4)CC3)CC2)c1OC.O=C(O)C(=O)O (centres unmarked) | 3.34%
14 | COc1ccc(C[C@@H]2CN3C(=NC[C@@H]3C)N2C[C@H](C)NC(=O)CCC2CCCCC2)cc1 | -20.8%
15 | NS(=O)(=O)c1cccc(NC(=O)CCCC2CCCCC2)c1 | 7.26%
16 | CCOC(=O)/C(=C/Nc1ccc(F)c(F)c1)[N+](=O)[O-] | 13%
17 | Cc1ccccc1CN1CCC(n2nccc2NC(=O)CCCc2ccccc2)CC1 | 7.05%
18 | COc1ccc(C[C@@H]2CN3C(=NC[C@@H]3C)N2CCNC(=O)c2ccc(C)c(Br)c2)cc1 | -64.9%
19 | CCN(CC)CCNCC(O)(c1ccc(Cl)cc1)c1ccc(Cl)cc1 | -84.4%
20 | CCN1CCN(c2oc(COc3ccc(Cl)cc3)nc2C#N)CC1 | -79.3%
21 | CCN(CC)CCN1c2ccccc2Sc2ccccc21.O=C(O)C(=O)O | -3.5%
22 | Cc1sc2nc[nH]c(=O)c2c1-c1ccc(F)cc1 | 17.2%
23 | c1ccc(-c2nnc3sc(-c4cc5ccccc5o4)nn23)cc1 | 14.4%

Row | Compound | hERG current change (%, negative = inhibition) at 1uM
24 | S=C(Nc1ccc(Cl)cc1Cl)Nc1ccccc1Oc1ccccc1 | 12.4%
25 | CC(C)(C)c1ccc(/C=N/OCC(=O)NCc2ccc(F)cc2)cc1 | 11.5%
26 | O=C1CC(N2CCN(C/C=C/c3ccccc3)CC2)C(=O)N1Cc1ccc(N2CCCC2=O)cc1 (centres unmarked) | -13%
27 | CCOC(=O)c1ccc2c(c1)n(CCO)c(C)[n+]2CC.[I-] | 6.24%
28 | Cc1ccc(N2CCN(C(=S)Nc3ccc(Cl)cc3)CC2)cc1 | 13.4%
29 | CSC(=NC#N)N1CCN(c2ccccc2)CC1 | 6.71%
30 | CCc1ccc(CN2CCC(n3nccc3NC(=O)C3CCCC3)CC2)cc1 | -68.2%
31 | COc1ccc(CNC(=S)NC2CCCC2)cc1 | 9.23%
32 | CNC(=O)c1cc2c(=O)n3cc(C)ccc3nc2n(C(C)C)c1=N | -81.9%
33 | CC1CC(C)CN(CCCNC(=O)C2CCN(c3ncnc4c3sc3cccc(F)c34)CC2)C1 (centres unmarked) | -14.9%
34 | CC(=O)N1CCN(Cc2nc3cc(NC(=O)Nc4ccccc4)ccc3n2C)CC1 | 15.5%
35 | O=C1CC2(CCN(C(=O)c3ccccc3F)CC2)Oc2ccccc21 | -47.9%
36 | COc1ccccc1-n1c(/C=C/c2ccc(O)cc2)nc2ccccc2c1=O | 13%
37 | Cc1ccccc1OCC(=O)N1CCC2(CC1)CC(=O)c1ccccc1O2 | -10.3%
38 | Clc1ccc(-c2c[n+]3c(n2-c2ccccc2)SCC3)cc1.[Cl-] | 3.68%
39 | CN1CCN(CC(=O)Nc2c(C(=O)C3CC3)oc3ccccc23)CC1 | -16.9%
40 | CSc1ccccc1C(=O)C1CCCN(C(=O)CCc2cccnc2)C1 (centres unmarked) | 8.69%
41 | Fc1ccccc1N1CCN(CCCc2ccccc2)CC1 | -18.4%
42 | COc1ccc(-c2ccnc3nc(N4CCN(c5ccccc5)CC4)nn23)cc1 | 14.9%
43 | Nc1ccccc1C(=O)NCc1ccccc1 | 1.59%
44 | CCOC(=O)C1(CC2CC2)CCN(Cc2cnc(N(C)C)s2)CC1 | 3.01%
45 | COc1cc2c(=O)n(CCC(=O)NCC3CCCO3)c(=O)n(CC(=O)Nc3ccc(C)c(C)c3)c2cc1OC (centres unmarked) | 11.6%
46 | COc1ccc(OCC(O)Cn2c(=N)n(CCN3CCOCC3)c3ccccc32)cc1.Cl (centres unmarked) | -10.5%

Row | Compound | hERG current change (%, negative = inhibition) at 1uM
47 | COc1ccccc1N1CCN(CCCCCCOc2ccc(F)cc2)CC1 | -7.53%
48 | CC1CC(c2ccccc2)n2nc(NC(=O)CCc3ccccc3)nc2N1 (centres unmarked) | -1.41%
49 | CCN(CC)S(=O)(=O)c1cccc(-c2nnc(SCCOc3ccccc3)o2)c1 | 12.4%
50 | Cc1ccc(C2C(=O)N(C3CCC(C)CC3)CC(=O)N2C2CCCC2)cc1 (centres unmarked) | -13.1%
51 | CCn1c(=O)c(C(=O)CN(C)Cc2ccc(F)cc2)c(N)n(Cc2ccccc2)c1=O | -33.6%
52 | Cc1ccc(S(=O)(=O)N(CC(=O)O)Cc2ccccc2F)cc1 | 6.83%
53 | COc1ccc(CN(C)CC(=O)Nc2cccc(S(=O)(=O)N(C)c3ccccc3)c2)c(OC)c1 | -25%
54 | CC(C)N(CC#CC(O)(c1ccccc1)c1ccccc1)C(C)C | -38.1%
55 | CC1CC(=O)Nc2ccccc2N1C(=O)Nc1ccc(F)cc1 (centres unmarked) | 9.77%
56 | COc1ccc(C(=O)N2CCC(C(=O)c3c(C)cc(C)cc3C)CC2)cc1 | -8.27%
57 | CC(=O)Nc1ccc(S(=O)(=O)NC2(C(F)(F)F)NC(=O)N(c3ccccc3F)C2=O)cc1 (centres unmarked) | 19.3%
58 | O=C1CCN(Cc2ccccc2)CCN1[C@H](COc1ccccc1)c1ccccc1 | 2.66%
59 | CCOC(=O)c1sc2nc(C)nc(NCc3ccc(F)cc3)c2c1C | 17.8%
60 | COc1ccc(CCNC(=O)CN2C(=O)NC(Cc3c[nH]c4ccccc34)C2=O)cc1 (centres unmarked) | 9.58%
61 | CCOc1ccc(OCC(=O)OCC(=O)N(CC(C)C)c2c(N)n(Cc3ccccc3)c(=O)[nH]c2=O)cc1 | 5.08%
62 | CCOCCN1CCN(c2c(CC)c(C)nc3cc(-c4cc(OC)cc(OC)c4)nn23)CC1 | -14%
63 | COc1ccc(C(CCN2CCOCC2)c2c(OC)cc(OC)c3c(C)cc(=O)oc23)cc1 (centres unmarked) | -32.6%
64 | CCCOc1ccc(N2C(=O)CC(NCCNc3ccc([N+](=O)[O-])cn3)C2=O)cc1 (centres unmarked) | -57.8%
65 | Cc1cccc(OCC(=O)N2CCN(C(=O)COc3ccc(Cl)cc3)CC2)c1 | -56.6%
66 | CCOC(=O)C1(Cc2cccc(F)c2)CCN(CCCn2cccn2)CC1 | -51.2%
67 | COc1cc(Cl)c(CN2CCC(CO)(CCOc3ccccc3)CC2)cc1OC | -85.1%
68 | Oc1ccc(/C=N/Nc2ccc(C(F)(F)F)cn2)cc1 | 7.84%
69 | COc1ccc(C(=O)NC2CC2)cc1OC1CCN(Cc2ccc(F)cc2F)CC1 | -75.1%

Row | Compound | hERG current change (%, negative = inhibition) at 1uM
70 | CC(=O)c1ccc(N2CCN(CC(=O)Nc3ccccc3C(=O)NC3CC3)CC2)c(F)c1 | -5.91%
71 | CCNC(=O)NC(=O)COC(=O)CNC(=O)COc1ccccc1 | 14.5%
72 | O=C(C1CCN(CCCc2ccccc2)CC1)N(CCc1ccccc1)Cc1ccccc1.O=C(O)C(=O)O | -75%
73 | O=C(OCc1cccc(Cl)c1)c1cc([N+](=O)[O-])ccc1N1CCOCC1 | -5.04%
74 | N#C/C(=C/c1ccc(N2CCCCCC2)o1)c1ccc(F)cc1 | 16.2%
75 | COc1cccc(CC2(CO)CCCN(C/C=C/c3ccccc3OC)C2)c1 (centres unmarked) | -32.8%
76 | CC(=O)c1cccc(NC(=O)C2CCN(S(C)(=O)=O)CC2)c1 | 10.7%
77 | Cc1cc(C)c2cc(C(=O)N3CCC(C(=O)c4ccc(F)cc4)CC3)[nH]c2c1 | 8.43%
78 | CCOC(=O)C1(CCOC)CCN(Cc2ccc(C(=O)OC)cc2)CC1 | 0.201%
79 | c1ccc(N2CCN(c3nc(-c4ccccn4)nc4ccccc34)CC2)cc1 | -26.9%
80 | CN(C)CCCNC(=O)c1ccc(Cl)c(S(=O)(=O)N2CCCCCC2)c1.Cl | -70%
81 | COC(=O)c1ccccc1NC(=O)CN1CCCCC1 | 32.9%
82 | O=C(CSc1ccc(F)cc1)Nc1ccc(Br)cc1 | 13.9%
83 | CCN(CC)CCN(Cc1cc2cc(C)ccc2[nH]c1=O)C(=S)Nc1ccccc1 | -23.4%
84 | CC(C)c1ccccc1NC(=O)COC(=O)CNC(=O)c1ccc(Br)cc1 | 11%
85 | COc1ccc(C(=O)c2coc3ccc(O)c(CN4CCCCC4)c23)cc1 | -61.4%
86 | CCn1c(/C=C/N(C)c2ccccc2)[n+](CC)c2ccc(Cl)cc21.[I-] | -7.59%
87 | OCCC1CN(Cc2cccc3nccnc23)CCN1C1CCCC1 (centres unmarked) | 3.17%
88 | N#Cc1ccccc1S(=O)(=O)N1CCN(CC(=O)Nc2ccccc2C(=O)NC2CC2)CC1 | -25.4%
89 | CCn1ccc(C(=O)NC2CCCC2)n1 | 8.64%
